The values that follow come from PubChem BioAssay (EPA / NIEHS).

The source made the active and inactive calls. How the source made its calls: active means hit-call score of the fitted dose curve at least 0.9, where 1 is the maximum; inactive means score below 0.9.

Test [1] is described as follows: ATG_M_61_CIS: Attagene CIS-FACTORIAL HepG2 Assay for M61 Transcription Factor (Internal Marker) (AID 2282937). The following applies: HepG2 Attagene CIS-FACTORIAL M61 internal marker reporter; actives raise or lower the signal. In a few lines:
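Cells were transfected with reporter units under cis-regulatory promoters, treated with chemicals for 24 h, then lysed for RNA. Reporter transcripts were quantified by RT-PCR and capillary electrophoresis, and activity was fitted bidirectionally against DMSO.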

The nature of test [2]: ATG_EGR_CIS: Attagene CIS-FACTORIAL HepG2 Assay for human Early Growth Response 1 (EGR1) (AID 2282938). As to conditions: HepG2 Attagene CIS-FACTORIAL EGR reporter mRNA; actives raise or lower the signal. In a few lines: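 Endogenous TF activity in HepG2 liver cells was gauged through cis-promoter reporter constructs transiently transfected. After 24 h dosing, reporter mRNA was quantified by RT-PCR and capillary electrophoresis, and curves fitted in both directions versus DMSO.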

Test [3] can be described thus: ATG_Ets_CIS: Attagene CIS-FACTORIAL HepG2 Assay for human Erythroblast Transformation Specific (ETS) (AID 2282941). As to conditions: HepG2 ETS cis-reporter transcription, actives raise or lower the signal. The gist of the method:
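RT-PCR/capillary electrophoresis fluorescence read-out of reporter mRNA; HepG2 transient multi-reporter transfection; 24 h compound exposure; gain or loss of signal fitted bidirectionally relative to DMSO.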

Test [4] concerns the target Hepatocyte nuclear factor 3-beta (Homo sapiens) (UniProt Q9Y261). As to the kind of experiment: ATG_FoxA2_CIS: Attagene CIS-FACTORIAL HepG2 Assay for human Forkhead box A2 (FOXA2) (AID 2282942). As to conditions: HepG2 cis-reporter transcription factor activity, 24 h; actives raise or lower the signal. In a few lines:
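Endogenous transcription factor activity was read in HepG2 cells carrying transiently transfected cis-promoter reporter units. After 24 h dosing, reporter mRNA was quantified by RT-PCR and capillary electrophoresis, and values fitted bidirectionally versus DMSO.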

Test [5] in a line: ATG_FoxO_CIS: Attagene CIS-FACTORIAL HepG2 Assay for human Forkhead box O (FoxO) (AID 2282943). As to conditions: HepG2 Attagene cis-reporter, FoxO element, mRNA; actives raise or lower the signal. The gist of the method:
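HepG2, transient MRTU transfection (cis element, endogenous TFs). Dose 24 h. TriZol RNA → oligo(dT) RT → PCR → 6-FAM primer extension → HpaI cut → CE. Gain/loss vs DMSO.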

Test [6] can be described thus: ATG_GATA_CIS: Attagene CIS-FACTORIAL HepG2 Assay for human GATA Binding Protein (AID 2282944). As to conditions: HepG2 GATA cis-element reporter, Attagene multiplex mRNA; actives raise or lower the signal. In a few lines: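 Read-out: fluorescent reporter mRNA fragments resolved by capillary electrophoresis after RT-PCR. Human liver HepG2 cells carried transiently transfected cis-regulated reporter constructs; chemicals incubated 24 h; gain or loss of signal fitted relative to DMSO.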

Test [7] is described as follows: ATG_GLI_CIS: Attagene CIS-FACTORIAL HepG2 Assay for human Zinc Finger Protein GLI1 (AID 2282945). The following applies: HepG2, Attagene cis-factorial reporter mRNA, GLI element; actives raise or lower the signal. The gist of the method:
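Bidirectional curve fits relative to DMSO, using reporter mRNA levels from RT-PCR plus capillary electrophoresis. Cells were HepG2 transiently carrying cis-regulated reporter constructs, harvested 24 h after dosing.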

A short description of test [8]: ATG_ISRE_CIS: Attagene CIS-FACTORIAL HepG2 Assay for human Interferon Regulatory Factor 1 (IRF1) binding to an Interferon-Stimulated Response Element (ISRE) (AID 2282948). As to conditions: HepG2 ISRE cis-reporter (Attagene), mRNA transcription readout; actives raise or lower the signal. In a few lines: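 Read-out: fluorescent RT-PCR products resolved by capillary electrophoresis, reporting endogenous transcription factor activity via ISRE-driven reporter mRNA in transfected HepG2 cells dosed for 24 h; gain or loss fitted relative to DMSO.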

Test [9] can be described thus: ATG_M_32_CIS: Attagene CIS-FACTORIAL HepG2 Assay for M32 Transcription Factor (Internal Marker) (AID 2282949).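 Further: background control marker of the multiplexed CIS panel rather than a real target.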 As to conditions: HepG2 Attagene cis-factorial M32 reporter, mRNA; actives raise or lower the signal. The gist of the method:
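Using DMSO as baseline, bidirectional curve fits were applied to reporter mRNA signals. These came from transiently transfected HepG2 cells exposed for 24 h, with RNA analysed by RT-PCR, FAM primer extension, HpaI digestion and CE.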

Test [10] can be described thus: ATG_M_06_CIS: Attagene CIS-FACTORIAL HepG2 Assay for M06 Transcription Factor (Internal Marker) (AID 2282950). The following applies: HepG2 Attagene CIS-FACTORIAL M06 internal marker reporter; actives raise or lower the signal. In a few lines:
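Terse: HepG2, transient MRTU transfection (FuGene 6), 24 h dosing; total RNA, oligo(dT) RT, PCR, FAM label, HpaI cut, capillary electrophoresis; bidirectional fit vs DMSO baseline; background-control endpoint.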

Test [11] deals with Hypoxia-inducible factor 1-alpha (Homo sapiens) (UniProt Q16665). As to the kind of experiment: ATG_HIF1a_CIS: Attagene CIS-FACTORIAL HepG2 Assay for human Hypoxia Inducible Factor 1 (HIF1A) (AID 2282951). As to conditions: HepG2 Attagene cis-factorial HIF1a reporter transcription; actives raise or lower the signal. In a few lines: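 Measures endogenous transcription-factor activity through cis-regulated reporter mRNA in HepG2. Cells dosed 24 h; transcripts quantified by RT-PCR with 6-FAM-labelled products separated by capillary electrophoresis; DMSO serves as negative control.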
Hypoxia-inducible factor 1-alpha (Homo sapiens), sequence (Q16665 whole entry, looked up): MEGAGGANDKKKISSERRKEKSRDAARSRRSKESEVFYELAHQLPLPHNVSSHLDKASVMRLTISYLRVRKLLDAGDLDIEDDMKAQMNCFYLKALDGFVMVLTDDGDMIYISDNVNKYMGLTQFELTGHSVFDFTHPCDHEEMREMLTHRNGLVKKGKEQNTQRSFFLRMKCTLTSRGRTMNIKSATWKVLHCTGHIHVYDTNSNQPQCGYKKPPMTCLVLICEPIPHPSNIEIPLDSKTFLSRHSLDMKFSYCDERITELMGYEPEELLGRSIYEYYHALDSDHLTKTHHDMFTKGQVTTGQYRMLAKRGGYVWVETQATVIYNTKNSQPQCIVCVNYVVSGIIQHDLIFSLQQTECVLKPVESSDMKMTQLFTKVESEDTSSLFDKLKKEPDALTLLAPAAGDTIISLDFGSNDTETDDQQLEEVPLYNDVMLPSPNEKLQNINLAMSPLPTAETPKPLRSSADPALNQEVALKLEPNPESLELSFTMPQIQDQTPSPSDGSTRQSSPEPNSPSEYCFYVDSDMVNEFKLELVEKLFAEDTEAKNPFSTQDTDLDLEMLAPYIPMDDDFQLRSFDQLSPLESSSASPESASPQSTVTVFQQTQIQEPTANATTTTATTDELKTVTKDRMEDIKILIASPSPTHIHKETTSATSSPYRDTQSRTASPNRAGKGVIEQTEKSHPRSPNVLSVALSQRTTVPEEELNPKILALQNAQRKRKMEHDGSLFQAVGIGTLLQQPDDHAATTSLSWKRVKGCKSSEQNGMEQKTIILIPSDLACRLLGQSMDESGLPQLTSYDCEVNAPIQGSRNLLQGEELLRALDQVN

The target of test [12] is Hepatocyte nuclear factor 6 (Homo sapiens) (UniProt Q9UBC0). Kind of test: ATG_HNF6_CIS: Attagene CIS-FACTORIAL HepG2 Assay for human Hepatocyte Nuclear Factor 6 (HNF6) (AID 2282952). The following applies: HepG2 Attagene cis-factorial HNF6 reporter transcription; actives raise or lower the signal. In a few lines:
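Endogenous transcription factor activity in human HepG2 liver cells was captured through cis-regulated reporter constructs. After 24 h treatment, reporter mRNA was measured by RT-PCR with capillary electrophoresis, and activity was fitted in both directions relative to DMSO.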

For test [13], the target named is Heat shock factor protein 1 (Homo sapiens) (UniProt Q00613). As to the kind of experiment: ATG_HSE_CIS: Attagene CIS-FACTORIAL HepG2 Assay for human Heat Shock Transcription Factor 1 (HSE) (AID 2282953). As to conditions: HepG2 HSE cis-reporter, Attagene RNA transcription; actives raise or lower the signal. The gist of the method:
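Read-out: fluorescence of reporter-specific RT-PCR fragments separated by capillary electrophoresis. HepG2 carrying transfected cis-element reporter units; 24 h dosing; activity fitted in both directions relative to DMSO baseline.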

The nature of test [14]: ATG_MRE_CIS: Attagene CIS-FACTORIAL HepG2 Assay for human Metal Responsive Element (MRE) (AID 2282954). The following applies: HepG2 MRE cis-reporter transcription, Attagene multiplex; actives raise or lower the signal. In a few lines: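 Multiplexed cis-reporter assay in human HepG2 liver cells, 24 h incubation with test chemical. Reporter transcripts measured by RT-PCR and capillary electrophoresis; values from bidirectional curve fitting versus DMSO.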

Test [15] is described as follows: ATG_PBREM_CIS: Attagene CIS-FACTORIAL HepG2 Assay for human Phenobarbital-responsive Enhancer Module (PBREM) (AID 2282955). The following applies: HepG2 PBREM cis-reporter, Attagene multiplexed transcription; actives raise or lower the signal. The gist of the method:
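Fluorescence of labelled reporter cDNA fragments, resolved by capillary electrophoresis, gives mRNA induction in transfected HepG2 cells treated for 24 h; DMSO serves as negative control and baseline.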

Test [16] in a line: ATG_M_19_CIS: Attagene CIS-FACTORIAL HepG2 Assay for M19 Transcription Factor (Internal Marker) (AID 2282939). As to conditions: HepG2 Attagene CIS-FACTORIAL M19 internal marker reporter; actives raise or lower the signal. In a few lines: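 Readout: fluorescent reporter-transcript fragments by capillary electrophoresis after RT-PCR. Human HepG2 liver cells carried transfected MRTU constructs reporting endogenous transcription-factor activity; exposure 24 h. Gain or loss of signal fitted relative to DMSO.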

Test [17] is described as follows: ATG_GRE_CIS: Attagene CIS-FACTORIAL HepG2 Assay for human Glucocorticoid Response Elements (GRE) (AID 2282947). The following applies: HepG2 GRE cis-reporter, Attagene multiplex mRNA; actives raise or lower the signal. In a few lines:
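Multiplexed cis-reporter mRNA induction, HepG2, 24 h post-dose. RT-PCR, FAM-labelled, HpaI-digested amplicons by CE. Bidirectional fit vs DMSO.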

Test [18] in a line: ATG_ERE_CIS: Attagene CIS-FACTORIAL HepG2 Assay for Estrogen Response Element (ERE) (AID 2282940). The following applies: HepG2 ERE cis-reporter, Attagene RNA transcript; actives raise or lower the signal. The gist of the method:
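Readout: reporter mRNA induction by RT-PCR, FAM-labelled primer extension, HpaI digestion and capillary electrophoresis, 24 h after dosing transfected HepG2 cells. Endogenous transcription factors act on cis-element-regulated reporters. Gain or loss fitted against DMSO.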

Heat shock factor protein 1 (Homo sapiens), sequence (Q00613 whole entry, looked up, the tested form may be a part): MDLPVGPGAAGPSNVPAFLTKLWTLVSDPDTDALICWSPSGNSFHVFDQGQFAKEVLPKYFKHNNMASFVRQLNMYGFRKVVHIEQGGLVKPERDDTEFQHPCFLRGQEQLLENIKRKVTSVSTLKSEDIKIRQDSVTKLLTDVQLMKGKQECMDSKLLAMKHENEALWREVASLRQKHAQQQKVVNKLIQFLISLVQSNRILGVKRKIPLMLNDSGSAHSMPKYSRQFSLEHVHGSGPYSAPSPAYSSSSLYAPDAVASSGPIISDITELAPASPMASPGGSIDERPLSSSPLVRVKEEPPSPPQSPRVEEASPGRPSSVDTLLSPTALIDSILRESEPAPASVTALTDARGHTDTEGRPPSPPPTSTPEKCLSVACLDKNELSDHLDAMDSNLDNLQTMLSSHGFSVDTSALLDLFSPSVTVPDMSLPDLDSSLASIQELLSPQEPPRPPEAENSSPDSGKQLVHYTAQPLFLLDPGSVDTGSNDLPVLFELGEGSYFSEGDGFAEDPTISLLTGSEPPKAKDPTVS
Hepatocyte nuclear factor 3-beta (Homo sapiens), sequence (Q9Y261 whole entry, looked up): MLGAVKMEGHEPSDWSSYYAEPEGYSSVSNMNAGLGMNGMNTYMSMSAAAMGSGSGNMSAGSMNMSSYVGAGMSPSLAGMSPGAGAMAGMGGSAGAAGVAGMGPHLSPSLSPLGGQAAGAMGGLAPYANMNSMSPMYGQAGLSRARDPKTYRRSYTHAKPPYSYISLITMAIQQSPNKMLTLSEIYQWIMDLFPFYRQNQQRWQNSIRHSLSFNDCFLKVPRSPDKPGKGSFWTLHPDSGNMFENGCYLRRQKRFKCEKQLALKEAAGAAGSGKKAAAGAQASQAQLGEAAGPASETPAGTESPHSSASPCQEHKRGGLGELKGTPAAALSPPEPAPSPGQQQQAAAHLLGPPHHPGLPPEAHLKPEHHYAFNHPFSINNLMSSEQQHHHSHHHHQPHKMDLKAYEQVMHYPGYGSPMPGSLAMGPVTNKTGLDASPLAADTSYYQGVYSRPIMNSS
Hepatocyte nuclear factor 6 (Homo sapiens), sequence (Q9UBC0 whole entry, looked up): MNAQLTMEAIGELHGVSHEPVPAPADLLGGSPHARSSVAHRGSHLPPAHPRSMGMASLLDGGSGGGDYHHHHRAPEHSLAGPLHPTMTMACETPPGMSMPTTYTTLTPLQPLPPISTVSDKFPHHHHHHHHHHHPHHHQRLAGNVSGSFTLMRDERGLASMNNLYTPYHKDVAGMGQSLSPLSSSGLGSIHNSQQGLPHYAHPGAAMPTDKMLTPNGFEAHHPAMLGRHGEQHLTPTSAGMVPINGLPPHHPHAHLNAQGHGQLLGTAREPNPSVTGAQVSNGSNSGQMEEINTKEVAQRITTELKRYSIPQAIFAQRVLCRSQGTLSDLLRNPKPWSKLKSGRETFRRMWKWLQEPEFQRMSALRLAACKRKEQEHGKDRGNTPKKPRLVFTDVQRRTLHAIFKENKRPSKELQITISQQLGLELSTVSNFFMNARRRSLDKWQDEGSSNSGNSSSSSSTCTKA

For `Cc1ccc(C=O)s1`, the molecule was classed as inactive in [1], in test [2], in test [3], in test [4], in test [5] and in test [6]. Also, the call in test [7], in test [8], in [9], in test [10], in [11] and in test [12] was inactive. The molecule was called inactive in [13], in [14] and in test [15].

As to `O=S(=O)(O)c1cccc2c(S(=O)(=O)O)cccc12`, the call in test [1], in [2], in [16], in test [3], in test [4] and in test [5] was inactive. Besides, the outcome in [6], in [17], in [8], in test [10], in [12] and in test [13] was inactive. The call in [14] and in test [15] was inactive.

On to `CC(O)C(C)O` (stereo unspecified), for which the outcome in [1], in test [2], in test [16], in test [3], in test [4] and in test [5] was inactive. In addition, the call in test [6], in [7], in test [17], in test [8], in [9] and in test [11] was inactive. Besides, the call in test [12], in test [13] and in [14] was inactive.

For the molecule `C=C[Si](OCC)(OCC)OCC`, the molecule was called inactive in [1], in [2], in [16], in test [3], in test [4] and in test [5]. The result in test [6], in test [7], in test [17], in test [8], in test [9] and in test [11] was inactive. In addition, the result in [12], in test [13] and in test [14] was inactive.

For the molecule `CC(C)=CCCC(C)=CCCC(C)=CCO`, the molecule was called inactive in [1], in test [2], in test [16], in test [3], in test [4] and in test [5]. Besides, the result in test [6], in test [7], in [8], in [9], in test [10] and in test [11] was inactive. Moreover, the result in test [12], in test [13], in [14] and in [15] was inactive.

With `CC(C)CCCCCCCOC(=O)c1ccc(C(=O)OCCCCCCCC(C)C)c(C(=O)OCCCCCCCC(C)C)c1`, the call in test [1], in [2], in test [16], in test [3], in test [4] and in test [5] was inactive. The outcome in [7], in [17], in [8], in test [9], in [10] and in test [11] was inactive. The call in [12], in test [13], in test [14] and in test [15] was inactive.

On to `NC(=O)Nc1ccc(Cl)cc1`, for which the call in test [1], in [2], in test [16], in [18], in test [3] and in test [4] was inactive. Moreover, the call in test [5], in test [6], in test [7], in test [17], in test [8] and in [9] was inactive. In addition, the result in test [10], in test [11], in [12], in test [13], in test [14] and in [15] was inactive.

As usually defined, the AC50 is the midpoint of the concentration-response curve, whichever way the signal moves. In the case of `CCCCCCCCCC=O`, the molecule was classed as inactive in test [1], in [2], in test [16], in test [18], in test [3] and in [4]. Also, the molecule was classed as inactive in test [5], in test [6], in test [7], in test [17], in [8] and in test [9]. The call in test [10], in test [12], in [13] and in test [14] was inactive. Also, the AC50 in [11] is 19.8 µM (active).
